{"source": "PubChem BioAssay AID686996", "about": "(Broad Institute, 2013)", "note": "The campaign covered roughly 350,000 compounds. About 1,900 (0.54%) were called active. Only a selection was taken, and actives are over-represented in it overall. Values without a mark were called inactive.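 How the source made its calls: active means mean inhibition across replicates at least about 35%, with every replicate also reaching that limit (limit read from the data); inconclusive means only one of the two criteria met; inactive means neither criterion met.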", "data": [{"molecular_target": "Caspase-6 (Homo sapiens) (UniProt P55212)", "sequence (P55212 24-179 limits assumed)": "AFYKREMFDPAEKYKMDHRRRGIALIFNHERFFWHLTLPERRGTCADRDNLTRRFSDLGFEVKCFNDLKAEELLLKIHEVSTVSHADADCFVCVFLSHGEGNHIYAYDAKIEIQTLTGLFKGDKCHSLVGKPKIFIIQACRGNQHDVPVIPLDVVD", "sequence (P55212 194-293 limits assumed)": "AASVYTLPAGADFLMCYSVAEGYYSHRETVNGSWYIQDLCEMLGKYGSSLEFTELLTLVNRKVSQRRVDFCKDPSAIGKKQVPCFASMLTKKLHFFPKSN", "assay": "human caspase-6 inhibitors, primary screen, biochemical, VEID-R110 fluorescence, single point, set 2 (AID 686996);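 further: 0% = median of neutral control wells and 100% = no fluorescence left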", "conditions": "purified caspase-6, Z-VEID-R110 cleavage fluorescence; at 12.5 µM; stronger effect = higher value", "values": [{"smiles": "C[C@@H]1C[C@@H]2O[C@H]2/C=C\\C=C\\C(=O)Cc2c(Cl)c(O)cc(O)c2C(=O)O1", "inhibition": "37.4% (active)"}, {"smiles": "C[C@H](O)C#Cc1ccc2c(c1)O[C@@H](CN(C)Cc1cncnc1)[C@H](C)CN([C@H](C)CO)S2(=O)=O", "inhibition": "-2.4%"}, {"smiles": "O=S(=O)(c1ccccc1)N1CC[C@@H]2[C@@H](CO)Nc3ccc(-c4ccccc4F)cc3[C@@H]21", "inhibition": "-0.847%"}, {"smiles": "O=C(C[C@H]1CC[C@H]2[C@@H](COC[C@H](O)CN2S(=O)(=O)c2cccc(F)c2)O1)NC1CCC1", "inhibition": "0.605%"}, {"smiles": "Cc1ccc(S(=O)(=O)N(C)C[C@H]2Oc3ccc(NC(=O)Nc4cccc5ccccc45)cc3CC(=O)N([C@H](C)CO)C[C@H]2C)cc1", "inhibition": "-0.526%"}, {"smiles": "CCCN1[C@H](C(=O)N2CCCCC2)[C@@H](CO)[C@@H]2Cn3c(ccc(-c4ccccc4F)c3=O)[C@@H]21", "inhibition": "1.71%"}, {"smiles": "C[C@@H]1CN([C@@H](C)CO)C(=O)c2cc(NS(=O)(=O)c3ccc(Cl)cc3)ccc2O[C@H]1CN(C)S(=O)(=O)c1cn(C)cn1", "inhibition": "-0.705%"}, {"smiles": "Cc1ccc(S(=O)(=O)Nc2ccc3c(c2)C(=O)N([C@@H](C)CO)C[C@@H](C)[C@H](CN(C)Cc2ccc(Cl)c(Cl)c2)OCCCC[C@@H](C)O3)cc1", "inhibition": "-0.785%"}, {"smiles": "CC(C)(C)[S@](=O)N1Cc2cc(C(=O)N3CCCCC3)nc(-c3cccc(-c4ccccc4F)c3)c2[C@@H]1CCO", "inhibition": "-3.88%"}, {"smiles": "Clc1ccccc1Nc1nc(NCc2cccs2)nc2ccsc12", "inhibition": "-2.77%"}, {"smiles": "CCOC(=O)C1=C(C(=O)OCC)C2N(Cc3ccc(C#N)cc3)c3ccccc3[C@@]23C[C@@H](C(=O)OC)N(S(=O)(=O)c2ccc(F)cc2)C3=N1", "note": "(stereo not given in full)", "inhibition": "-0.093%"}, {"smiles": "O=C(Nc1ccncc1)c1ccc([N+](=O)[O-])cc1Cl", "inhibition": "-0.931%"}, {"smiles": "CNC(=O)c1ccc(CN(C)C(=O)c2cc(C3CC3)nc3c2cnn3C(C)C)cc1", "inhibition": "50.4% (active)"}, {"smiles": "COc1ccc(C#Cc2cccc(-c3nc(C(=O)O)cc4c3[C@@H](CCO)N(S(=O)C(C)(C)C)C4)c2)cc1OC", "note": "(stereo not given in full)", "inhibition": "35.2% (active)"}, {"smiles": "CC(C)n1ncc2c(C(=O)NCc3ccccc3CN(C)C)cc(C3CC3)nc21", "inhibition": "-1.64%"}, {"smiles": "CC(C)(C)S(=O)N1Cc2cc(C(=O)NCCCN3CCOCC3)nc(-c3cccc(-c4cc5ccccc5o4)c3)c2[C@H]1CCO", "note": "(stereo not given in full)", "inhibition": "-2.64%"}, {"smiles": "COc1ccc2c3c([nH]c2c1)[C@H](CO)N(Cc1ccc(F)cc1)CC31CCN(Cc2ccccn2)CC1", "inhibition": "-3.59%"}, {"smiles": "COc1ccccc1NC(=O)N1C[C@H](O)COC[C@H]2O[C@H](CC(=O)NCCc3ccccc3)CC[C@@H]21", "inhibition": "1.79%"}, {"smiles": "N#CC1=C(N)Oc2c(ccc3cccnc23)C1c1ccncc1", "note": "(stereo not given)", "inhibition": "3.1%"}, {"smiles": "CCN1[C@@H]2Cn3c(ccc(C4=CCCCC4)c3=O)[C@H]1[C@@H](C(=O)N1CCCCC1)[C@@H]2CO", "inhibition": "1.04%"}, {"smiles": "CO[C@H]1CN(C)C(=O)c2ccc(NC(=O)C3CC3)cc2OC[C@@H](C)N(Cc2ccc(F)cc2)C[C@@H]1C", "inhibition": "3.32%"}, {"smiles": "COc1ccc(NS(=O)(=O)c2ccc(F)cc2F)cn1", "inhibition": "1.04%"}, {"smiles": "O=C(Nc1ccc2cn[nH]c2c1)c1ccc(S(=O)(=O)N2CCOCC2)cc1", "inhibition": "0.612%"}, {"smiles": "Cc1noc(C)c1NC(=O)Nc1ccc2c(c1)C(=O)N([C@H](C)CO)C[C@@H](C)[C@@H](CN(C)Cc1ccccc1)O2", "inhibition": "-0.453%"}, {"smiles": "C[C@H]1CN([C@@H](C)CO)C(=O)Cc2cc(NS(=O)(=O)c3ccccc3)ccc2O[C@@H]1CN(C)Cc1ccc(C(=O)Nc2ccccc2N)cc1", "inhibition": "39.7% (active)"}, {"smiles": "C[C@@H]1CCCCO[C@@H](CN(C)C(=O)Nc2ccc(C(F)(F)F)cc2)[C@H](C)CN([C@H](C)CO)C(=O)c2cc(NC(=O)c3ccccc3)ccc2O1", "inhibition": "-0.72%"}, {"smiles": "C[C@@H](O)C#Cc1ccc([C@H]2[C@@H](CO)N3CCCCN(S(=O)(=O)c4ccccc4)C[C@@H]23)cc1", "inhibition": "-3.52%"}, {"smiles": "C[C@@H]1CN([C@H](C)CO)C(=O)c2cc(NC(=O)Cc3ccccc3)ccc2O[C@@H](C)CCCCO[C@H]1CN(C)C(=O)Cc1ccccc1", "inhibition": "1%"}, {"smiles": "CN(C)[C@@H]1C(=O)C(C(N)=O)=C(O)[C@@]2(O)C(=O)C3=C(O)c4c(O)ccc(Cl)c4[C@@H](O)[C@H]3C[C@@H]12", "inhibition": "49.5% (active)"}, {"smiles": "CC(C)c1nc(SCC(=O)Nc2cccc(C(=O)O)c2)c2c3c(sc2n1)CCCC3", "inhibition": "9.4%"}, {"smiles": "COC(=O)c1ccc(COc2ccc(/C=C/C(=O)c3ccc(OC)c(CSCC(=O)O)c3)cc2OC)cc1", "inhibition": "41% (active)"}, {"smiles": "Cc1ccc(S(=O)(=O)N(C)C[C@@H]2Oc3c(NS(C)(=O)=O)cccc3C(=O)N([C@@H](C)CO)C[C@H]2C)cc1", "inhibition": "0.89%"}, {"smiles": "COc1ccc2c3c([nH]c2c1)[C@H](CO)N(Cc1nccs1)CC31CCN(Cc2cccnc2)CC1", "inhibition": "1.89%"}, {"smiles": "Cc1cc(C)c(S(=O)(=O)NN=C2c3ccccc3[C@H]3Cc4csc[n+]4[C@@H]23)c(C)c1", "inhibition": "85.1% (active)"}, {"smiles": "Cn1c2c(c(=O)n(C)c1=O)C(c1cccc(F)c1)C(C#N)=C(N)O2", "note": "(stereo not given)", "inhibition": "1.86%"}, {"smiles": "CC(Oc1ccc2c(-c3ccccc3)cc(=O)oc2c1)C(=O)NC(Cc1c[nH]c2ccccc12)C(=O)O", "note": "(stereo not given)", "inhibition": "5.42%"}, {"smiles": "O=C(O)Cn1cnc2c(NCc3ccccc3)ncnc21", "inhibition": "-2.69%"}, {"smiles": "CCOc1ccccc1NC(=O)Cc1cccs1", "inhibition": "39.6% (active)"}, {"smiles": "Cc1ccccc1NC(=O)Cn1c(=O)n(CC2CCCO2)c(=O)c2ccccc21", "note": "(stereo not given)", "inhibition": "6.2%"}, {"smiles": "CN(C)C(=O)c1ccc(-c2ccccc2[C@@H]2[C@@H](C#N)N(C(=O)C3CCCC3)[C@H]2CO)cc1", "inhibition": "2.13%"}, {"smiles": "C[C@@H]1CN([C@H](C)CO)S(=O)(=O)c2ccc(C#C[C@@H](C)O)cc2O[C@H]1CN(C)C(=O)CC1CC1", "inhibition": "0.478%"}, {"smiles": "O=C(Nc1ccc2c(c1)OCO2)C1CC1(Cl)Cl", "note": "(stereo not given)", "inhibition": "-1.32%"}, {"smiles": "Cc1ccc(S(=O)(=O)N2CCN(C(=O)COC(=O)CNC(=O)c3ccc(C(C)(C)C)cc3)CC2)c(C)c1", "inhibition": "53.3% (active)"}, {"smiles": "COc1ccccc1CCNC(=O)C1CCN(C(=O)/C=C/c2ccccc2)CC1", "inhibition": "-1.88%"}, {"smiles": "Cc1nnc(SC(C)C(=O)Nc2ccc(S(=O)(=O)NC3CCCCC3)cc2)s1", "note": "(stereo not given)", "inhibition": "3.47%"}, {"smiles": "O=C(Nc1cccc(F)c1)c1cc(-c2ccco2)nc2ccccc12", "inhibition": "-7.91%"}, {"smiles": "Cc1ccccc1NC(=O)CN1C(=O)N/C(=C\\c2cccn2-c2cccc(C(=O)O)c2)C1=O", "inhibition": "63.2% (active)"}, {"smiles": "O=C(C[C@@H]1CC[C@H]2[C@@H](COC[C@H](O)CN2C(=O)Nc2ccccc2)O1)NCc1ccccc1F", "inhibition": "-1.64%"}, {"smiles": "Cc1nnc(SCC(=O)Nc2ccc(S(=O)(=O)Nc3ccc(Cl)nn3)cc2)s1", "inhibition": "35.3% (active)"}, {"smiles": "COc1ccc(S(=O)(=O)Nc2cccc3c2O[C@@H](CN(C)C(=O)Nc2ccccc2)[C@@H](C)CN([C@@H](C)CO)C3=O)cc1", "inhibition": "-2.16%"}, {"smiles": "O=C(Cn1cnc2ccccc21)N/N=C/c1ccco1", "inhibition": "1.45%"}, {"smiles": "N#C[C@H]1[C@@H](c2ccc(C3=CCCCC3)cc2)[C@@H](CO)N1C(=O)Cc1ccncc1", "inhibition": "0.643%"}, {"smiles": "C#CCN1C(Cc2ccccc2)C(=O)O[C@H](C2CCCCC2)[C@@H]1/C=C/C1CC1", "note": "(stereo not given in full)", "inhibition": "-4.1%"}, {"smiles": "CCN=c1sc(C(=O)Nc2ccccc2)c(C)n1CC", "inhibition": "67.5% (active)"}, {"smiles": "Cc1nc2ccccc2c(=O)n1-c1ccc(NS(=O)(=O)c2ccc(F)cc2F)cc1", "inhibition": "49.9% (active)"}, {"smiles": "Cc1c(C(=O)Nc2ccccc2)sc2nc3n(c(=O)c12)CCCCC3", "inhibition": "14.7%"}, {"smiles": "COc1ccccc1-c1cccc(-c2nc(C(=O)N3CCN(C)CC3)cc3c2[C@H](CCO)N([S@@](=O)C(C)(C)C)C3)c1", "inhibition": "-1.46%"}, {"smiles": "CCOc1cc(C(=O)O)ccc1OCCOc1ccccc1", "inhibition": "35.6% (active)"}, {"smiles": "CO[C@H]1CN(C)C(=O)c2ccc(NS(=O)(=O)c3ccccc3)cc2OC[C@H](C)N(Cc2nccs2)C[C@@H]1C", "inhibition": "0.023%"}, {"smiles": "O=C(CCc1nc2sc3c(c2c(=O)[nH]1)CCCC3)NCC(=O)Nc1ccccc1Br", "inhibition": "36.7% (active)"}, {"smiles": "C[C@@H]1CCCCO[C@@H](CN(C)Cc2ccccc2)[C@H](C)CN([C@H](C)CO)C(=O)c2cc(NS(=O)(=O)c3cccs3)ccc2O1", "inhibition": "-0.17%"}, {"smiles": "Cc1cc(C=O)c(C)n1-c1ccc(NC2CCCCC2)c([N+](=O)[O-])c1", "inhibition": "-0.869%"}, {"smiles": "O=C(C[C@@H]1CC[C@@H](NS(=O)(=O)c2ccc(F)cc2)[C@@H](CO)O1)NCCc1ccncc1", "inhibition": "3.03%"}, {"smiles": "O=C(CCCN1C(=O)/C(=C/c2cccs2)SC1=S)Nc1ccc(O)cc1", "inhibition": "0.413%"}, {"smiles": "Cc1ccc(S(=O)(=O)N[C@H]2CC[C@H](CC(=O)O)O[C@H]2CO)cc1", "inhibition": "3%"}, {"smiles": "CCCNC(=O)C[C@H]1C[C@@H]2c3cc(NS(=O)(=O)c4cccc(OC)c4)ccc3O[C@@H]2[C@@H](CO)O1", "inhibition": "2.43%"}, {"smiles": "COc1ccc(OC)c(/C=C/C(=O)c2ccc3c(c2)OCO3)c1", "inhibition": "2%"}, {"smiles": "N#C[C@H]1[C@@H](c2ccccc2-c2ccccc2F)[C@@H](CO)N1C(=O)C1CCC1", "inhibition": "-2.32%"}, {"smiles": "O=c1nc(N/N=C/c2ccco2)cn[nH]1", "inhibition": "55.7% (active)"}, {"smiles": "CCC(=O)N1CCC2(CC1)CN(Cc1ccc(Cl)cc1)[C@@H](CO)c1[nH]c3cc(OC)ccc3c12", "inhibition": "1.51%"}, {"smiles": "O=C(NCC[C@H]1CC[C@H](NS(=O)(=O)c2cccc(F)c2)[C@H](CO)O1)C1CCCCC1", "inhibition": "-1.12%"}, {"smiles": "CC(=O)N1[C@@H](CO)[C@@H](c2ccc(C3=CCCC3)cc2)C12CN(C(=O)C1CC1)C2", "inhibition": "0.171%"}, {"smiles": "O=C(O)c1cc(S(=O)(=O)Nc2ccc3cn[nH]c3c2)ccc1Br", "inhibition": "43.4% (active)"}, {"smiles": "Cc1ccc(-c2cnc3c(c2)C(=O)N([C@H](C)CO)C[C@@H](C)[C@@H](CN(C)C(=O)CN(C)C)O3)cc1", "inhibition": "-0.686%"}, {"smiles": "CCNc1ccc(C(=O)OCC(=O)N2c3ccccc3NC(=O)C2(C)C)cc1[N+](=O)[O-]", "inhibition": "-5.89%"}]}]}
